# Test results published in the supplement of paper PMC12819154, “High-throughput peptide-centric local stability assay extends protein–ligand identification to membrane proteins, tissues and bacteria” (Nature Structural & Molecular Biology, 2025).
# Compound: CN[C@@H]1C[C@H]2O[C@@](C)([C@@H]1OC)n1c3ccccc3c3c4c(c5c6ccccc6n2c5c31)C(=O)NC4 [staurosporine]
# Assay: log2 fold change of tryptic peptide abundance, ligand vs vehicle (limited proteolysis) (log2 ratio); higher = more trypsin-susceptible (destabilized)
# Settings: ligand concentration: 20 uM; sample: mouse liver crude lysate; replicate design: treated separately
# Sequence of UniProt O54781 (O54781 whole entry): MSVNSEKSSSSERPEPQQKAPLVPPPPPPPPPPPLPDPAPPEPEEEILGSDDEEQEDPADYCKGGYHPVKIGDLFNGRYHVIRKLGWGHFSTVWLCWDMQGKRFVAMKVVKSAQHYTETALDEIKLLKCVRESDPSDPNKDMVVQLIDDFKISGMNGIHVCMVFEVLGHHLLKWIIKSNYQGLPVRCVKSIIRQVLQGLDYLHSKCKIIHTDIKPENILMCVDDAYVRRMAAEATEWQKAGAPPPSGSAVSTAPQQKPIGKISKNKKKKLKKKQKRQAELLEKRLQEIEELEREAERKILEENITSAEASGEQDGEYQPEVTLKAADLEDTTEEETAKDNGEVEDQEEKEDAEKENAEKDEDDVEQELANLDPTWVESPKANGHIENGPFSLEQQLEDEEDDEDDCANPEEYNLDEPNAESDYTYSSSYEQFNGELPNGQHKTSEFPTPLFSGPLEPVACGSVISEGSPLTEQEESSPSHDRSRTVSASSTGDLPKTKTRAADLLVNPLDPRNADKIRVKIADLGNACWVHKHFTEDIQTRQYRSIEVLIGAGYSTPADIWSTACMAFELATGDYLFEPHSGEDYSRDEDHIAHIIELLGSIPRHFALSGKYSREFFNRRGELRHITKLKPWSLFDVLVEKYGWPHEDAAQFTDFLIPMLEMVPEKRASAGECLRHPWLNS
# Sequence of UniProt P12367 (P12367 whole entry): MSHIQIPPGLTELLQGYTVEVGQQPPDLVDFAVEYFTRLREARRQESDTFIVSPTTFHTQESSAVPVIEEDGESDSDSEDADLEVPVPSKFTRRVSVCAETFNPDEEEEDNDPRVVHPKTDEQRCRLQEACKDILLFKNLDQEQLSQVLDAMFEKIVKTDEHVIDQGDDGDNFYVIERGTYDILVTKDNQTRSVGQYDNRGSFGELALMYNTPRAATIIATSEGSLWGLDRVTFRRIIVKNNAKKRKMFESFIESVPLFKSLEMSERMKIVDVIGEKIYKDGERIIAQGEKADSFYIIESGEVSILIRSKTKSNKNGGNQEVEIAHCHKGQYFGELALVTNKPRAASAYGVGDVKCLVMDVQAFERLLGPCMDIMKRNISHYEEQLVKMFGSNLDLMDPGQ
# Sequence of UniProt Q8BWW9 (Q8BWW9 whole entry): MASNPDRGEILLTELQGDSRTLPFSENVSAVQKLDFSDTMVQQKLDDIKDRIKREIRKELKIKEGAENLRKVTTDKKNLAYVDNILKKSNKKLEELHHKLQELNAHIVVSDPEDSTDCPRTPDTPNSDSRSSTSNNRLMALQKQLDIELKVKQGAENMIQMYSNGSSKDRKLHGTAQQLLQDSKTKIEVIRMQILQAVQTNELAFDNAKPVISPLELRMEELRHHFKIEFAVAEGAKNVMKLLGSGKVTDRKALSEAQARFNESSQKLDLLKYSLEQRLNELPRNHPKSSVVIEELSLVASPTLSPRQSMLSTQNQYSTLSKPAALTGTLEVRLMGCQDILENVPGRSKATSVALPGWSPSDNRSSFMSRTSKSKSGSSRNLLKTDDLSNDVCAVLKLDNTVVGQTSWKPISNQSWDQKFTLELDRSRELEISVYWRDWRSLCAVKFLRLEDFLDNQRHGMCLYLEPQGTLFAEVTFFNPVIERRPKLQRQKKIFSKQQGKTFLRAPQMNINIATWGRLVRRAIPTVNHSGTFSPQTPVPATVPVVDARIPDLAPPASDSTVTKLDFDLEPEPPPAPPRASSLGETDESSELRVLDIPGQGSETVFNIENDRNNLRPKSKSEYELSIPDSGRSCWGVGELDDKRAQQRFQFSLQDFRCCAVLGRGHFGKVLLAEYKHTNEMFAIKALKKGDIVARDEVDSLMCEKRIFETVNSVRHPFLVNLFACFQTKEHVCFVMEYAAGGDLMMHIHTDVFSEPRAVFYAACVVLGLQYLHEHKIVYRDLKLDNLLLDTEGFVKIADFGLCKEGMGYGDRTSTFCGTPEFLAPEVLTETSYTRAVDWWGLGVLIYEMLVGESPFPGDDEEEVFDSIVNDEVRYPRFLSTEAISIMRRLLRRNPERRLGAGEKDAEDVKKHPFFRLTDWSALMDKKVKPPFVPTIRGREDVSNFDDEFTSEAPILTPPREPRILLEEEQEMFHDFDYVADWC
# Sequence of UniProt Q68FL6 (Q68FL6 whole entry): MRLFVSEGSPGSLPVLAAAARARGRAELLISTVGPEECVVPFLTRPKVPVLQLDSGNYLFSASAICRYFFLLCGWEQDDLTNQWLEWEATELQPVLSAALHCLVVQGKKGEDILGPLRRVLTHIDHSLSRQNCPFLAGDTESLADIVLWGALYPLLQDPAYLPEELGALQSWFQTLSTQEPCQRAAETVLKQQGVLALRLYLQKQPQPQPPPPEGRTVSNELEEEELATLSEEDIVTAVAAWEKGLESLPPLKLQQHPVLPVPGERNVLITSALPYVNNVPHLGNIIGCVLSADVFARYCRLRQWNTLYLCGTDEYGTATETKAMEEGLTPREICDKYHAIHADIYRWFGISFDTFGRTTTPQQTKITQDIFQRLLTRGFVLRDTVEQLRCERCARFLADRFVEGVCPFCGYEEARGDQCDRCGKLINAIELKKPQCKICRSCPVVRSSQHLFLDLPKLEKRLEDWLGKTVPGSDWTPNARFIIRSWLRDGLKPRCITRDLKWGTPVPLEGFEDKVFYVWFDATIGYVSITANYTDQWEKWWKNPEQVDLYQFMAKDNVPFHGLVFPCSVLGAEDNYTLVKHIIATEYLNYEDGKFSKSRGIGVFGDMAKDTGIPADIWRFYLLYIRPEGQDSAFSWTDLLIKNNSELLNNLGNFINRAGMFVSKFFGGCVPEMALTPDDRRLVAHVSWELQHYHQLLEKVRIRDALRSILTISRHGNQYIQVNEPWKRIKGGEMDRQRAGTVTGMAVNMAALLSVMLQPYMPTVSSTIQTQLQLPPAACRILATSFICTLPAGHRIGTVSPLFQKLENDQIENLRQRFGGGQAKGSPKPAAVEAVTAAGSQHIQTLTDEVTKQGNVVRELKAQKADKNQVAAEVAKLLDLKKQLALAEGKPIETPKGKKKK
# Sequence of UniProt Q9DC61 (Q9DC61 whole entry): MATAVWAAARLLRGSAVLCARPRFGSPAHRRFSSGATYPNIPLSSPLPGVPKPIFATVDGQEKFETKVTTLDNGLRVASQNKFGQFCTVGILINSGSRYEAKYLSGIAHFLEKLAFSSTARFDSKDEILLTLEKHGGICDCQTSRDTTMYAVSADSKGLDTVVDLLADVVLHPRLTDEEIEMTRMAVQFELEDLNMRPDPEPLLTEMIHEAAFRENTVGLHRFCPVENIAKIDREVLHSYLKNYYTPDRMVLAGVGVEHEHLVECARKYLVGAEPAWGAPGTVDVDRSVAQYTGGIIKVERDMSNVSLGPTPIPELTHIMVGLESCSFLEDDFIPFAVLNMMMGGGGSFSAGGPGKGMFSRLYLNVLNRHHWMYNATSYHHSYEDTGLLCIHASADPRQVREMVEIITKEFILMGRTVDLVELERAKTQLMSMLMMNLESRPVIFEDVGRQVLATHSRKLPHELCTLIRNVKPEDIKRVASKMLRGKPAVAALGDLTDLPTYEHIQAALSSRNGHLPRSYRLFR
# Sequence of UniProt P47802 (P47802 whole entry): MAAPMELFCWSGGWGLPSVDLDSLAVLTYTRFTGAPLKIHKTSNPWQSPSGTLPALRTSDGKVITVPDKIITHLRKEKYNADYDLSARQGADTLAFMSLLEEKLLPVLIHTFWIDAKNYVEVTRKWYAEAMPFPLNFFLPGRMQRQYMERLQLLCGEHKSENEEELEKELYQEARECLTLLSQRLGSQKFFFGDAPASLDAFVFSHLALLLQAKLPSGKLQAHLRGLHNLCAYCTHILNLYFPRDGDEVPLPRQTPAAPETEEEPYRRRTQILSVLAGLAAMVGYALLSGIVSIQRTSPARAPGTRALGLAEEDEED
row,Target,log2 fold change
1,"UniProt Q9DC61 (peptide sequence: QVLATHSR, peptide start residue: 451)",-1.12
2,"UniProt P12367 (peptide sequence: IVDVIGEK, peptide start residue: 270)",0.593
3,"UniProt E9Q3L2 (peptide sequence: ACLSALSEVK, peptide start residue: 1763)",-0.812
4,"UniProt O54781 (peptide sequence: HFTEDIQTR, peptide start residue: 500)",-1.82
5,"UniProt Q68FL6 (peptide sequence: GIGVFGDMAK, peptide start residue: 601)",0.564
6,"UniProt P47802 (peptide sequence: EKYNADYDLSAR, peptide start residue: 77)",-0.346
7,"UniProt Q8BWW9 (peptide sequence: VKPPFVPTIR, peptide start residue: 928)",-2.86
